HP1b chromo inh – HTS for Inhibitors of HP1-beta Chromodomain Interactions with Methylated Histone Tails; 0.56% of 390,000 active; AlphaScreen HP1-beta / biotin-H3K9me3 peptide binding; Chromobox protein homolog 1 (Homo sapiens), P83916; Potency, µM (highest dose often 114 µM), for inactives: at the top dose activity change, negative = inhibition, most hits filed as inhibitors; further: potency means the concentration at half of the fitted maximal effect; nearly all actives have a fitted effect of over 70% in size
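HP1-beta protein (50 nM final) preincubated 30 min at room temperature with biotinylated H3(1-18)K9me3 peptide (50 nM) in PBS pH 7.4, 0.01% Tween-20, then compound added for 30 min. AlphaScreen streptavidin donor/nickel chelate acceptor beads (10 ug/mL final), 30 min dark, luminescence read.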
G9a block – qHTS Assay for Inhibitors of Histone Lysine Methyltransferase G9a; Histone-lysine N-methyltransferase EHMT2 (Homo sapiens), Q96KQ7; G9a H3K9 monomethylation, AlphaScreen, 2 h; Potency, µM (top dose mostly 102 µM), for the others: at the top dose activity, negative = inhibition, hits mostly inhibitors; 8.8% of 350,000 active; further: potency means the concentration at half of the fitted maximal effect; on the % scale 0 is the no-effect control and ±100 the full control effect; nearly all actives have a fitted effect of over 75% in size
Target sequence (Q96KQ7 913-1193 limits assumed): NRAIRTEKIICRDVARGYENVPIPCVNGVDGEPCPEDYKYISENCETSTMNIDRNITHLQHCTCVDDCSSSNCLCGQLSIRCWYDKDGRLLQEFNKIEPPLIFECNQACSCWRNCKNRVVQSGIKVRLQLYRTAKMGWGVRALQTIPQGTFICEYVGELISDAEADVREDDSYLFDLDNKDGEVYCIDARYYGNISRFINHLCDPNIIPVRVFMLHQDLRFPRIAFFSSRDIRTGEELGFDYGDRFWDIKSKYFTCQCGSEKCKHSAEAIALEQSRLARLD
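AlphaScreen detection with an anti-monomethyl H3K9 antibody quantified product after a 2 h room-temperature reaction containing 500 nM biotinylated H3K9 peptide, 20 µM SAM and 20 nM enzyme, which had been preincubated 15 min with compound.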
JMJD2A Tudor – qHTS Assay for Inhibitors of JMJD2A-Tudor Domain | AlphaScreen JMJD2A-Tudor / H3K4me3 peptide binding | AID 504339, 2011 | 4.4% of 390,000 active | Lysine-specific demethylase 4A (Homo sapiens), O75164 | Potency, µM (highest dose often 114 µM), inactives show top-dose activity change, negative = inhibition, most hits filed as inhibitors; further: potency means the concentration at half of the fitted maximal effect; on the % scale 0 is the no-effect control and ±100 the full control effect; nearly all actives have a fitted effect of over 50% in size
BAZ2B inh – qHTS Assay for Inhibitors of BAZ2B | AID 504333, 2011 | Potency, µM (titrated, usually from 114 µM), inactives show top-dose activity change, negative = inhibition, actives largely listed as inhibitors | Bromodomain adjacent to zinc finger domain protein 2B (Homo sapiens), Q9UIF8 | 4.4% of 360,000 active | AlphaScreen BAZ2B-H3K14Ac peptide displacement; further: potency means the concentration at half of the fitted maximal effect; on the % scale 0 is the no-effect control and ±100 the full control effect; nearly all actives have a fitted effect of over 60% in size
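Complex of BAZ2B and biotin-H3K14Ac (50 nM apiece) forms over 30 min at RT, then faces library compounds up to 110 uM for another 30 min; AlphaScreen beads added, 20 min dark incubation, luminescence read.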
PI5P4K alpha inh – qHTS for Inhibitors of phosphatidylinositol 5-phosphate 4-kinase (PI5P4K); Phosphatidylinositol 5-phosphate 4-kinase type-2 alpha (Homo sapiens), P48426; PI5P4Kalpha enzyme, ADP-Glo luminescence, 60 min; active compounds read low; max response, %; 1.2% of 330,000 active; active means max response of -50% or lower; inconclusive means between -30% and -50%; inactive means -30% or higher; further: value at the top dose of about 77 µM; on the % scale 0 is the no-effect control and ±100 the full control effect
Target sequence (P48426 whole entry, looked up): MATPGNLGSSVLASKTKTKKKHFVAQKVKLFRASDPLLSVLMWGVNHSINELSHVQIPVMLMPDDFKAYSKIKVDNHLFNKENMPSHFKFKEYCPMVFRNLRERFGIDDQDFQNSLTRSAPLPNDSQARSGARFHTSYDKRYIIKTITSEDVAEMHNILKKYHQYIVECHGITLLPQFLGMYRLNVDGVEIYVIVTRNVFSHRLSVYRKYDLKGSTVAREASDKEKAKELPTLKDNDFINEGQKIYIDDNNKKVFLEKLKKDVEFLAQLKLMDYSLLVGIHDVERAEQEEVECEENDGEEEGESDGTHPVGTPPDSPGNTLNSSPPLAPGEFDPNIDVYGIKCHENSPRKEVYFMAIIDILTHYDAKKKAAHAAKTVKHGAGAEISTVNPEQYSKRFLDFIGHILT
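Controls without substrate or without enzyme flank wells where PI5P4Kalpha converts substrate using 5 microM ATP (final). Incubation lasts 60 minutes at room temperature; ADP formed is read by ADP-Glo luminescence.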
PLK1 PBD inh – qHTS for Inhibitors of PLK1-PDB (polo-like kinase 1 - polo-box domain): Primary Screen; Serine/threonine-protein kinase PLK1 (Homo sapiens), P53350; Plk1 PBD binding of FITC phosphopeptide, fluorescence polarization; Potency, µM, inactives show max response, negative = inhibition, usual class: inhibitors; 2.8% of 360,000 active; further: potency means the concentration at half of the fitted maximal effect; series mostly up to about 57 µM; on the % scale 0 is the no-effect control and ±100 the full control effect; nearly all actives have a fitted effect of over 65% in size
* marks the source's active call; other numbers are inactive results; ? = inconclusive; · = not tested or not shown; [ ] = another dose, or the depositor's remark. Shown are actives, neighbours in structure and some others; about 12% of the full set was active somewhere. Unless noted, the call rests on the fitted dose curve; in most records, active means well fitted curve in the direction sought with a large enough effect; inconclusive means small, poorly fitted or top-dose-only effect, or another doubt; inactive means no such curve, though single readings can be large; an effect the other way counts as inactive or inconclusive.

SMILES	HP1b chromo inh	G9a block	JMJD2A Tudor	BAZ2B inh	PI5P4K alpha inh	PLK1 PBD inh
CSc1ncc(CN2CCCC(C(=O)Nc3ccc(-c4ccco4)cc3)C2)cn1 (stereo not drawn)	-20%[57 µM]	10µM*	?	?	0	-13%
CCOC(=O)C1CCN(Cc2cc(=O)oc3cc(C)ccc23)CC1	38%	-5%	-10%	0%	0	-3%
CCOC(=O)CN(Cc1ccccc1)C(C(=O)NC1CCCCC1)c1ccccc1 (stereo not drawn)	31%	9%[59 µM]	0%	11%	·	·
COc1ccc(C(=O)N=S2CCN(C(=O)c3ccc(Cl)cc3)CC2)cc1	75%	25µM*	-3%	-23%	3	2%
N#Cc1c(-c2ccc(Cl)cc2)cc(-c2cccs2)nc1SCC(=O)O	-18%	8.9µM*	28µM*	22µM*	?	17µM*
O=S(=O)(Nc1ccc(-c2ccc3nncn3n2)cc1)c1cc(F)ccc1F	28%	-11%	-19%	-2%	-16	-1%
COc1ccc(Nc2nc(NN)nc(C)c2[N+](=O)[O-])cc1	-17%	?	?	?	-25	-21%
OC(CN1CCOCC1)C12CC3CC(CC(C3)C1)C2 (stereo not drawn)	13%	22%[59 µM]	-5%	9%	·	-9%
COc1cc(CC(=O)O)ccc1OCc1ccccc1	32%	6%	-3%	-20%	3	2%
Cc1cc(C)n(C(=O)c2cc([N+](=O)[O-])cc([N+](=O)[O-])c2)n1	-25%	71µM*	-36%	?	-1	-7%
CCCc1[nH]nc2c1C(c1ccc(O)c(OC)c1)C(C#N)=C(N)O2 (stereo not drawn)	2%	50µM*	-16%	-36%	·	-2%
CCn1c(C)nc2cc(S(N)(=O)=O)ccc21	-3%	·	14µM*	4%	-20	?
CCN(CC)S(=O)(=O)c1ccc(-n2cnnn2)c(C)c1	30%	23%	2%	1%	·	-6%
CCOC(=O)c1ccccc1NC(=O)CSc1ccc(-c2ccccn2)nn1	55%	·	16µM*	2.8µM*	3	-8%
Cc1cc(Br)ccc1NC(=O)c1ccc(NS(=O)(=O)c2c(C)noc2C)cc1	19%	?	-17%	·	·	·
Cc1cccc(N2CCN(CCCNc3ncnc4onc(-c5ccc(Cl)cc5)c34)CC2C)c1 (stereo not drawn)	-21%	?	?	?	·	·
CC(C)(C)c1ccc(C(=O)NCCC(=O)NCc2cccs2)cc1	8%	9%	?	1%	-7	27µM*
C(=N\Nc1nc2ccccc2[nH]1)/c1c[nH]c2ccccc12	?	4%[59 µM]	45µM*	45µM*	0	-12%
CCN(CC)CCCNCC(=O)Nc1ccc2c(c1)CCC2	?	35µM*	28µM*	56µM*	2	-2%
CN(CC(=O)NCc1ccc(Cl)cc1)S(=O)(=O)c1ccc2c(c1)c(=O)n(C)c(=O)n2C	20%	-1%[59 µM]	-5%	1%	·	·
Nn1c(SCC(=O)Nc2ccccc2Oc2ccccc2)nnc1C1CC1	19%	50µM*	-12%	2%	-2	-16%
O=C(CSc1nnc(-c2ccccc2F)o1)NC(=O)Cc1ccccc1	43%	2%[2.33 µM]	2%	-12%	0	2%
COc1ccccc1-n1cnnc1SCC(=O)c1c[nH]c2ccccc12	-12%	8%[59 µM]	-30%	-15%	-56*	27µM*
CN(C)CCCN(C(=O)CCOc1ccccc1)c1nc2ccc(F)cc2s1	17%	28µM*	-24%	·	-2	?
O=C1N=C(N2CCN(c3ccccc3)CC2)S/C1=C\c1cn[nH]c1-c1ccccc1	1%	-14%[59 µM]	-23%	-3%	-51*	-12%
SMILES	HP1b chromo inh	G9a block	JMJD2A Tudor	BAZ2B inh	PI5P4K alpha inh	PLK1 PBD inh
CC(=O)Nc1ccc(S(=O)(=O)N[C@@H](C)C(=O)N2CCN(c3ccccn3)CC2)cc1	39%	·	11%	·	-4	12µM*
CN(Cc1ccccc1)Cc1ccccc1	·	-2%[12.7 µM]	·	·	·	·
C/C=C/CSc1nc2c(c(=O)[nH]c(=O)n2C)n1Cc1ccc(C)cc1	-10%	4.5µM*	-23%	4%	-14	?
CC(c1ccccc1)n1c(-c2ccc(C(C)(C)C)cc2)n[nH]c1=S (stereo not drawn)	13%	32µM*	?	?	-1	-14%
COc1ccc(-c2ccc(OC)c(C3C4C=CCCC4(C)C(=O)N3Cc3ccccc3)c2)cc1OC (stereo not drawn)	-11%	·	?	·	·	·
O=S(=O)(Nc1ccc(-c2ccc(N3CCCC3)nn2)cc1)c1ccc(OC(F)(F)F)cc1	14%[57 µM]	6%[59 µM]	-21%	-11%	·	·
O=C(Nc1ccccc1)Nc1nnc(/C=C/c2ccccc2Cl)s1	22%	1%	-5%	2%	-2	6%
Cc1c(Cl)cccc1NC(CC(=O)c1ccccc1)C(=O)OCC(=O)c1cccs1 (stereo not drawn)	34%	35µM*	-8%	7%	3	-6%
CCN(c1ccccc1)S(=O)(=O)c1ccc(OC)c(NC(=O)COc2ccc(C(C)=O)cc2)c1	16%	56µM*	-10%	6%	-2	5%
COc1ccc(C2C(C(C)=O)=C(O)C(=O)N2C)c(OC)c1 (stereo not drawn)	19%	45µM*	?	-37%	2	-6%
CCOC(=O)c1c(N)sc(-c2ccccc2)c1C	?	8.9µM*	?	-36%	·	19µM*
COc1cccc(NC(=O)Cc2ccc(NC(=O)N3CCCCc4ccccc43)cc2)c1	3%	0%[59 µM]	11µM*	-1%	·	·
NC(=O)Cc1ccc(C(=O)CSc2nnc(-c3ccncc3)n2C2CC2)s1	-14%	·	?	·	-78*	-21%
O=C(CN1CCN(Cc2ccc(Cl)cc2)CC1)N/N=C/c1ccccc1F	46%	6%	-7%	-6%	1	-1%
CC(=O)N(c1ccccc1)C1SC(=O)N(c2ccccc2)C1=O (stereo not drawn)	26%	-5%[59 µM]	6%	·	·	21µM*
c1ccc(-c2nc(NCC3CCCO3)c3oc4ccccc4c3n2)cc1 (stereo not drawn)	44%	45µM*	-14%	-9%	·	-3%
O=C(Nc1cccc(F)c1)N1CCCC2(CCN(C(=O)c3cc(C(F)(F)F)cc(C(F)(F)F)c3)CC2)C1	·	1%[12.7 µM]	·	·	·	·
Clc1cccc(CSc2nc3ccncc3[nH]2)c1	39%	?	-7%	2%	9	-18%

High-throughput results as filed in PubChem BioAssay.
